# Data from PubChem BioAssay (Tox21).
# Records with an inconclusive call do not appear. Where a call stands in place of a potency, no number is given. Values without a mark were called inactive. Activity calls are given as the source filed them. Calls come from the whole dose curve; as a rule, active = well fitted curve in the direction sought with a large enough effect in the repeat runs; inconclusive = weak or mixed curves; inactive = no such curve, though single readings can be large; an effect the other way counts as inactive or inconclusive.
# How the values were obtained:
# [1] = target: Nuclear receptor subfamily 1 group I member 2 (Homo sapiens) (UniProt O75469); assay: CYP3A4 induction through human pregnane X receptor (PXR) by small molecules, qHTS assay (AID 1346984); note: nearly all actives have a fitted effect of over 40% in size
# How it was run: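 Cells (DPX-2; HepG2 with PXR element plus CYP3A4-promoter luciferase) settled 5hr, then were treated 24hr at 37C. A 3hr, 3uM-final Luciferin-IPA step preceded luminescence measurement with One-Glo.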
# [2] = target: Nuclear receptor subfamily 1 group I member 2 (Homo sapiens) (UniProt O75469); assay: Human pregnane X receptor (PXR) activation by small molecules, qHTS assay (AID 1346985); note: nearly all actives have a fitted effect of over 40% in size
# How it was run: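 DPX-2 cells (HepG2 co-transfected with a PXR response element and a CYP3A4-promoter luciferase construct) were seeded at 2,000 per well, rested 5 hr at 37C, then exposed to DMSO-dissolved compounds for 24 hr. Activation was read as luciferase luminescence.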
# [3] = target: Cytochrome P450 2D6 (Homo sapiens) (UniProt P10635); assay: Cytochrome P450 Family 2 Subfamily D Member 6 (CYP2D6) small molecule antagonists: luciferase reporter qHTS assay (AID 1671196); note: nearly all actives have a fitted effect of over 50% in size; note: potency is the fitted concentration of half-maximal effect; for activity change, negative = inhibition: series mostly up to about 120 µM
# Sequence of Cytochrome P450 2D6 (Homo sapiens) (P10635 whole entry, looked up): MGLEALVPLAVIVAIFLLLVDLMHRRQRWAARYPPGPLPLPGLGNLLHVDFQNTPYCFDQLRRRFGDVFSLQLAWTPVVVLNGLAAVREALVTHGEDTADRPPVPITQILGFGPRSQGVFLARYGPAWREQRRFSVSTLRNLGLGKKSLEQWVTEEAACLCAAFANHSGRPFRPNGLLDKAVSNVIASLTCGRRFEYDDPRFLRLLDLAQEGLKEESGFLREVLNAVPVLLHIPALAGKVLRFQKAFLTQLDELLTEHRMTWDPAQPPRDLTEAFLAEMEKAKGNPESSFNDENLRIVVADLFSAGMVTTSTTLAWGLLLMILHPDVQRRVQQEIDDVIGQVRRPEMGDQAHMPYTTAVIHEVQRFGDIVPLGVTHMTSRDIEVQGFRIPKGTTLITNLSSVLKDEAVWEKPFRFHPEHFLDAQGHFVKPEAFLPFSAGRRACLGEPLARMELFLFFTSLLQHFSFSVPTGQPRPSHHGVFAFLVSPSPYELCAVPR
# How it was run: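 Room-temperature luminescent CYP2D6 activity assay: compound preincubated 10 min with enzyme–substrate mix, NADPH-initiated reaction 1 h, detection reagent 20 min before reading.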
# [4] = target: Cytochrome P450 2C19 (Homo sapiens) (UniProt P33261); assay: Cytochrome P450 Family 2 Subfamily C Member 19 (CYP2C19) small molecule antagonists: luciferase reporter qHTS assay (AID 1671197); note: nearly all actives have a fitted effect of over 65% in size; note: potency is the fitted concentration of half-maximal effect; for activity change, negative = inhibition: series mostly up to about 120 µM
# Sequence of Cytochrome P450 2C19 (Homo sapiens) (P33261 whole entry, looked up): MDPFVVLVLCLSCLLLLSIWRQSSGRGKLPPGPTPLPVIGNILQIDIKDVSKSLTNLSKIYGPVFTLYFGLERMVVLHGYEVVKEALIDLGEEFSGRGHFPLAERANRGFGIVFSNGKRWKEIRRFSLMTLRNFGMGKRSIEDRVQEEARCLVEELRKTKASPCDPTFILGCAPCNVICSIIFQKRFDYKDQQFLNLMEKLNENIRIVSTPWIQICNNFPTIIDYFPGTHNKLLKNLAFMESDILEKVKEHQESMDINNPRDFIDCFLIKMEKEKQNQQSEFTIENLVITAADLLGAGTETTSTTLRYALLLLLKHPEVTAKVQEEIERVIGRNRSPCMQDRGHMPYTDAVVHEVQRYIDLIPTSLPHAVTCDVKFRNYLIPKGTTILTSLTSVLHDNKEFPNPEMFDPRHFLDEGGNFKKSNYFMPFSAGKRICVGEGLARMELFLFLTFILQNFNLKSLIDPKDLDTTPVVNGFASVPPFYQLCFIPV
# How it was run: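 First, compounds are pinned into enzyme-substrate mix and held 10 min at room temperature. Second, NADPH regeneration solution is added and plates incubate 1 h at 37C. Third, detection reagent is added and luminescence read after 20 min.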
# [5] = target: Cytochrome P450 2C9 (Homo sapiens) (UniProt P11712); assay: Cytochrome P450 Family 2 Subfamily C Member 9 (CYP2C9) small molecule antagonists: luciferase reporter qHTS assay (AID 1671198); note: nearly all actives have a fitted effect of over 50% in size; note: potency is the fitted concentration of half-maximal effect; for activity change, negative = inhibition: series mostly up to about 120 µM
# Sequence of Cytochrome P450 2C9 (Homo sapiens) (P11712 whole entry, looked up): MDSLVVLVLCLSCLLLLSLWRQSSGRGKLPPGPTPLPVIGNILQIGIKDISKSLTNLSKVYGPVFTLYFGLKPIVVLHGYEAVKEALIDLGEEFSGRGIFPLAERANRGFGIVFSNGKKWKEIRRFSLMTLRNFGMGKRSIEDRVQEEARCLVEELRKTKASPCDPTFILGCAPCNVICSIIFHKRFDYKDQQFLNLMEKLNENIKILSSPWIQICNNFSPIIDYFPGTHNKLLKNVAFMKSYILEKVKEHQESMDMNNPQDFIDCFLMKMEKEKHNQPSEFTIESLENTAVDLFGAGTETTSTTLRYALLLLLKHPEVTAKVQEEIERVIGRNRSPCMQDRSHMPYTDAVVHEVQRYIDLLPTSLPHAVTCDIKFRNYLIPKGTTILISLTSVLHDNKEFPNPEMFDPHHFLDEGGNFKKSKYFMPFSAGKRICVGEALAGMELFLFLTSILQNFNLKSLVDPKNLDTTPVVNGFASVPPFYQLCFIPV
# How it was run: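 CYP2C9 activity was measured with a P450-Glo proluciferin substrate. Enzyme–substrate mix was held with compound for 10 min at room temperature, then NADPH regeneration solution was added for 1 h at 37C. Luciferin product was read as luminescence.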
# [6] = target: Cytochrome P450 1A2 (Homo sapiens) (UniProt P05177); assay: Cytochrome P450 Family 1 Subfamily A Member 2 (CYP1A2) small molecule antagonists: luciferase reporter qHTS assay (AID 1671199); note: nearly all actives have a fitted effect of over 50% in size; note: potency is the fitted concentration of half-maximal effect; for activity change, negative = inhibition: series mostly up to about 120 µM
# Sequence of Cytochrome P450 1A2 (Homo sapiens) (P05177 whole entry, looked up): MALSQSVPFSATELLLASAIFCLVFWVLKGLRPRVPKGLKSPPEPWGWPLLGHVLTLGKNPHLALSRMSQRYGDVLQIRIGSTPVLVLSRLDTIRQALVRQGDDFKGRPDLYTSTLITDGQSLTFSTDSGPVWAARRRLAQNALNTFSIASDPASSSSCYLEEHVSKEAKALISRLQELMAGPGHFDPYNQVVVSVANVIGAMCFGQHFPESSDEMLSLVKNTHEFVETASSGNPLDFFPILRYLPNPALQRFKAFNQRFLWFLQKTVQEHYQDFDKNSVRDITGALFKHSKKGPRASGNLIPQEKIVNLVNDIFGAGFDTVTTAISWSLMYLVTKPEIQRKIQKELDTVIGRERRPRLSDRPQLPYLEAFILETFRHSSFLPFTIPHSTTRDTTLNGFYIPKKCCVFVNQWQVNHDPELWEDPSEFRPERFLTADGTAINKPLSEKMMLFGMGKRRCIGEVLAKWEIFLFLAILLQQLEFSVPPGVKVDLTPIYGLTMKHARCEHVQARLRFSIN
# How it was run: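 Room-temperature CYP1A2 reaction with proluciferin substrate: compounds added from DMSO, 10 min preincubation, NADPH regeneration for 1 h. Luciferin detection reagent then added; luminescence recorded as RLU.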
# [7] = target: Voltage-gated inwardly rectifying potassium channel KCNH2 (Homo sapiens) (UniProt Q12809); assay: Human Ether-a-go-go-Related Gene (hERG) channel small molecule antagonists: fluorescence cell-based qHTS assay (AID 1671200); note: nearly all actives have a fitted effect of over 50% in size; note: potency is the fitted concentration of half-maximal effect;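 for activity change, negative = inhibition: hERG-expressing U2OS cells given a thallium stimulus after FluxOR II dye loading; series mostly up to about 77 µM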
# Sequence of Voltage-gated inwardly rectifying potassium channel KCNH2 (Homo sapiens) (Q12809 whole entry, looked up): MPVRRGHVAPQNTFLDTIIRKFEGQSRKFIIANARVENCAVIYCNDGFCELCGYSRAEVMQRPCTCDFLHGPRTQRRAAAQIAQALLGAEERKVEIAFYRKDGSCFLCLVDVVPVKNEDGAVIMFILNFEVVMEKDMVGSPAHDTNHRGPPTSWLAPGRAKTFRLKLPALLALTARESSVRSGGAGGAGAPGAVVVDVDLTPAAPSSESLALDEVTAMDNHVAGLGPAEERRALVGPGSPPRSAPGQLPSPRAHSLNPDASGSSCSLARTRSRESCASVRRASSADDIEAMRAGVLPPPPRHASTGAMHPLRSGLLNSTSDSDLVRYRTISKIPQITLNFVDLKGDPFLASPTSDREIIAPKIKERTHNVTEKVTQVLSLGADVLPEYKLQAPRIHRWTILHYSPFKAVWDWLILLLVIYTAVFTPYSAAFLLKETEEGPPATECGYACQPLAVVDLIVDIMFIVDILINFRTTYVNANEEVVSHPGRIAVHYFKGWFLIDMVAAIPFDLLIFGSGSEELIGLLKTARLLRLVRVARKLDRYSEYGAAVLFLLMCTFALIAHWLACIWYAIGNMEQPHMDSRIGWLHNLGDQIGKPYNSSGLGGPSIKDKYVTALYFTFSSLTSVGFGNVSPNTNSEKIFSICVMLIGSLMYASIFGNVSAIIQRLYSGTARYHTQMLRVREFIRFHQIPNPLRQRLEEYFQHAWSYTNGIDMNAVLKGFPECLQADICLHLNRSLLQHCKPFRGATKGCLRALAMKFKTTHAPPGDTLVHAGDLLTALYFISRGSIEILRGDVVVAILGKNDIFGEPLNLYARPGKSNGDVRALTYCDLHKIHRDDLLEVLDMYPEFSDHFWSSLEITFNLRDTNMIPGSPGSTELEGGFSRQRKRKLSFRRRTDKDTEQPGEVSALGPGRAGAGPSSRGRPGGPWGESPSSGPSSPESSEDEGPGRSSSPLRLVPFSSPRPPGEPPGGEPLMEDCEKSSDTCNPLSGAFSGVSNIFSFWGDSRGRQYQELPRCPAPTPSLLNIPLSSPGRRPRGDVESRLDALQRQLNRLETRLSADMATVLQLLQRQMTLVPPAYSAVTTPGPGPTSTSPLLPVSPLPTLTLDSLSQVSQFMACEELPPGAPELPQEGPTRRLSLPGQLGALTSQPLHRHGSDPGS
# How it was run: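 Kinetic two-minute fluorescence traces, sampled at 1 s, were collected following thallium stimulus of U2OS cells (1000 per well) that had been cultured overnight at 37 C and loaded with FluxOR II.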
# [8] = target: Cytochrome P450 3A4 (Homo sapiens) (UniProt P08684); assay: Cytochrome P450 Family 3 Subfamily A Member 4 (CYP3A4) small molecule antagonists: luciferase reporter qHTS assay (AID 1671201)
# Sequence of Cytochrome P450 3A4 (Homo sapiens) (P08684 whole entry, looked up): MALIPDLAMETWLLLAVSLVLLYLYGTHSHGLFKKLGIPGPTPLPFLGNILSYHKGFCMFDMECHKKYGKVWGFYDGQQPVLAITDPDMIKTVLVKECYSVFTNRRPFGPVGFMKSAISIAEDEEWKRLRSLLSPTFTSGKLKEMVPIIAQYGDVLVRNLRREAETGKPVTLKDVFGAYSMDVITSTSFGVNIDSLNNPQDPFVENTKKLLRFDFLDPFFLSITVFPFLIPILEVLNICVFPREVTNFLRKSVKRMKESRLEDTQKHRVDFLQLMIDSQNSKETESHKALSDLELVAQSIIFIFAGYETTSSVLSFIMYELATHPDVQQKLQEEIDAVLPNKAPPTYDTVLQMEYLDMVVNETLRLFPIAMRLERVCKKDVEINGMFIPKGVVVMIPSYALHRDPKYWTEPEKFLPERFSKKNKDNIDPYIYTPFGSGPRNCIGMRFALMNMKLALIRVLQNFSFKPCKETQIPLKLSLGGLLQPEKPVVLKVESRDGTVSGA
# How it was run: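 Proluciferin-to-luciferin conversion by CYP3A4, NADPH-regenerated, 1 h RT; luminescence read as RLU. Ketoconazole as control.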
smiles,measurement,setting,value
CN1C(CCl)Nc2cc(Cl)c(S(N)(=O)=O)cc2S1(=O)=O (stereo not drawn),outcome,[1],inactive
same,outcome,[2],inactive
same,Potency,[3],inactive
same,Potency,[4],inactive
same,Potency,[5],inactive
same,Potency,[6],inactive
same,Potency,[7],inactive
C[C@@H]1CC[C@@]2(OC1)O[C@H]1C[C@H]3[C@@H]4CC[C@H]5C[C@@H](O)CC[C@]5(C)[C@H]4CC(=O)[C@]3(C)[C@H]1[C@@H]2C,outcome,[1],inactive
same,outcome,[2],inactive
same,"activity change, negative = inhibition",[4],11.3% [at 10.5 µM]
same,"activity change, negative = inhibition",[5],3.54% [at 10.5 µM]
same,"activity change, negative = inhibition",[6],10.1% [at 10.5 µM]
same,"activity change, negative = inhibition",[7],3.03% [at 6.97 µM]
same,"activity change, negative = inhibition",[8],29.8% [at 10.5 µM]
C[n+]1ccccc1/C=N/O,outcome,[1],inactive
same,outcome,[2],inactive
same,Potency,[3],inactive
same,Potency,[4],inactive
same,Potency,[5],inactive
same,Potency,[6],inactive
same,Potency,[7],inactive
same,Potency,[8],inactive
CCCCN=C(N)N=C(N)N,outcome,[1],inactive
same,outcome,[2],inactive
same,Potency,[4],inactive
same,Potency,[5],inactive
same,Potency,[7],inactive
same,Potency,[8],inactive
CCOc1ccccc1OCCN[C@H](C)Cc1ccc(OC)c(S(N)(=O)=O)c1,outcome,[1],inactive
same,outcome,[2],inactive
same,Potency,[3],12.3 µM (active)
same,Potency,[4],inactive
same,Potency,[6],inactive
same,Potency,[7],21.3 µM (active)
CC(O)CCCCn1c(=O)c2c(ncn2C)n(C)c1=O (stereo not drawn),outcome,[1],inactive
same,outcome,[2],inactive
same,Potency,[4],inactive
same,Potency,[5],inactive
same,Potency,[7],inactive
same,Potency,[8],inactive
COc1cnc(NS(=O)(=O)c2ccc(N)cc2)nc1,outcome,[1],inactive
same,outcome,[2],inactive
same,Potency,[5],inactive
same,Potency,[6],inactive
same,Potency,[7],inactive
same,Potency,[8],inactive
CN(C)CCc1c[nH]c2ccc(CS(=O)(=O)N3CCCC3)cc12,outcome,[1],inactive
same,outcome,[2],inactive
same,Potency,[4],inactive
same,Potency,[5],inactive
same,Potency,[6],inactive
same,Potency,[7],inactive
same,Potency,[8],inactive
CC(=O)Nc1ccc(OCCOCCOc2ccc(NC(C)=O)cc2)cc1,outcome,[1],inactive
same,outcome,[2],inactive
same,Potency,[4],17.4 µM (active)
same,Potency,[5],5.49 µM (active)
same,Potency,[6],inactive
same,Potency,[7],inactive
same,Potency,[8],inactive
Nc1ccc(C(=O)NCC(=O)O)cc1,outcome,[1],inactive
same,outcome,[2],inactive
same,Potency,[4],inactive
same,Potency,[5],inactive
same,Potency,[6],inactive
same,Potency,[7],inactive
same,Potency,[8],inactive
C=CCN1CCc2nc(N)sc2CC1,outcome,[1],inactive
same,outcome,[2],inactive
same,Potency,[5],inactive
same,Potency,[6],inactive
same,Potency,[7],inactive
same,Potency,[8],inactive
C[C@]12C=CC(=O)C=C1[C@@H](F)C[C@@H]1[C@@H]2[C@@H](O)C[C@@]2(C)[C@H]1CC[C@]2(O)C(=O)CO,outcome,[1],inactive
same,outcome,[2],inactive
same,Potency,[3],inactive
same,Potency,[4],inactive
same,Potency,[5],inactive
same,Potency,[6],inactive
same,Potency,[7],inactive
COc1cc2nc(N3CCN(C(=O)C4CCCO4)CC3)nc(N)c2cc1OC (stereo not drawn),outcome,[2],inactive
same,Potency,[5],inactive
same,Potency,[6],inactive
CC1(C)CC(N)CC(C)(C)N1,Potency,[3],inactive
same,Potency,[4],inactive
same,Potency,[5],inactive
same,Potency,[6],inactive
same,Potency,[7],inactive
same,Potency,[8],inactive
Cc1ccc(NC(N)=O)cc1,Potency,[3],inactive
same,Potency,[4],inactive
same,Potency,[5],inactive
same,Potency,[6],40.2 µM (active)
same,Potency,[7],inactive
same,Potency,[8],inactive
O=C(c1ccccc1)c1cccc(O)c1,Potency,[3],64.3 µM (active)
same,Potency,[4],22.8 µM (active)
same,Potency,[5],inactive
same,Potency,[6],36.2 µM (active)
same,Potency,[7],inactive
CCCCCCCOC(C)=O,Potency,[3],inactive
same,Potency,[4],inactive
same,Potency,[5],inactive
same,Potency,[6],inactive
same,Potency,[7],inactive
same,Potency,[8],inactive
CC1(C)C(=O)C(C)(C)C1=O,Potency,[3],inactive
same,Potency,[4],inactive
same,Potency,[5],inactive
same,Potency,[6],inactive
same,Potency,[7],inactive
same,Potency,[8],inactive
CCN(CC)CC(=O)Oc1ccc(NC(C)=O)cc1,Potency,[3],inactive
same,Potency,[4],inactive
same,Potency,[5],inactive
same,Potency,[6],inactive
same,Potency,[7],inactive
same,Potency,[8],inactive
CC(C)(C)C(=O)CC(=O)C(C)(C)C,Potency,[3],inactive
same,Potency,[4],inactive
same,Potency,[5],inactive
same,Potency,[6],inactive
same,Potency,[7],inactive
same,Potency,[8],inactive
C=C(C)C(=O)OCCCC,Potency,[3],inactive
same,Potency,[4],inactive
same,Potency,[5],inactive
same,Potency,[6],inactive
same,Potency,[7],inactive
same,Potency,[8],inactive
CCCCCCCC(=O)N(C)C,Potency,[3],inactive
same,Potency,[4],inactive
same,Potency,[5],inactive
same,Potency,[6],inactive
same,Potency,[7],inactive
same,Potency,[8],inactive
CC(C)c1cc(C(C)C)cc(C(C)C)c1,Potency,[3],inactive
same,Potency,[4],inactive
same,Potency,[5],inactive
same,Potency,[6],inactive
same,Potency,[7],inactive
same,Potency,[8],inactive
CC(C)C(C)C,Potency,[3],inactive
same,Potency,[4],inactive
same,Potency,[5],inactive
same,Potency,[6],inactive
same,Potency,[7],inactive
same,Potency,[8],inactive
Cc1cc(C)c(C)c(C)c1,Potency,[3],inactive
same,Potency,[4],inactive
same,Potency,[5],inactive
same,Potency,[6],inactive
same,Potency,[7],inactive
same,Potency,[8],inactive
N#CC1(N)CCCCC1,Potency,[3],inactive
same,Potency,[4],inactive
same,Potency,[5],inactive
same,Potency,[6],inactive
same,Potency,[7],inactive
same,Potency,[8],inactive
CCCCC(O)/C=C(C)/C=C/C=C/C(=O)N1CCCC1=O (stereo not drawn),Potency,[3],inactive
same,Potency,[4],inactive
same,Potency,[5],inactive
same,Potency,[6],inactive
same,Potency,[7],inactive
N=C(N)S(=O)O,Potency,[3],inactive
same,Potency,[4],inactive
same,Potency,[5],inactive
same,Potency,[6],inactive
same,Potency,[7],inactive
same,Potency,[8],inactive
CCCCCCCCCCCC(C)=O,Potency,[3],inactive
same,Potency,[4],inactive
same,Potency,[5],inactive
same,Potency,[6],inactive
same,Potency,[7],inactive
same,Potency,[8],inactive
C=CCOC(=O)CCCCCCCC,Potency,[3],63.8 µM (active)
same,Potency,[4],inactive
same,Potency,[5],inactive
same,Potency,[6],40.2 µM (active)
same,Potency,[7],inactive
same,Potency,[8],inactive
